molecular target: PLEKHN1; experiment: pooled miR-30 sensor sort-seq; sequence = guide strand; settings: shRNA
Also: reference of the scale not given here.

Sequence | sensor-assay potency score (higher = more potent)
TTCTCCTCCAGGTTGATGTGGA | -0.466
TCGCTGGTTCTCCAGGTCCAGG | -2
TGACCGTAGTCCTCGTAGCTGG | -1.04
TGAAATGTGAGTCCTTCCGAGC | -1.13
TAGCTGGCGCACACCACGCGGA | -1.23
TAGCAGTCGCTGACATCCTGGC | -0.66
TTTCTGGAGAAGGAGGCCCGGA | -1.45
TTGAACACACTCAGGAATGGCT | -0.516

molecular target: PLK1S1; experiment: as above; settings: shRNA

Sequence | sensor-assay potency score (higher = more potent)
TATTCCACTATTGTCATTCAGA | -0.697
TAGATGAAAAACTAGCTTCCGA | -0.0275
TAGTTTTACATATTTCAGCTTA | -0.42
TTTGTCTCGAATGCACCGCTGC | -0.55
TTGAGTCTCATATTCGAGCTTC | 0.47
TTTGAGCATAGCATCTTCTTAA | -0.677
TTGGTTTCGAGTATGAGCCTTC | 0.232
TTCAGATTCACATATTTCCTTC | -0.129
TATTCTGAAACTGGTATCGGAG | -0.809
TTGTACTACACAGCTGTCTGTC | -0.193
TATTTCAGCTTAACTCTGCATG | -0.461

molecular target: PLN; experiment: as above; settings: shRNA

Sequence | sensor-assay potency score (higher = more potent)
TAGCTTTTGACGTGCTTGTTGA | -0.611
TTGAGGCTCTTCTTATAGCTGA | -0.603
TTTAGTCTTAATCTTGACCTTT | -0.026
TTAATCTTGACCTTTTCACAAA | -1.35
TTTGACGTGCTTGTTGAGGCAT | 0.851
TTGACGTGCTTGTTGAGGCATT | -0.832
TTAGTCTTAATCTTGACCTTTT | -0.719
TTTCACAAAGAAACTCTTCTAC | 0.725
TATAGCTGAGCGAGTGAGGTAT | -0.0267
TTGTTTTCCTGTCTGCATGGGA | 0.161
TCTGTAGCTTTTGACGTGCTTG | -0.521
TAAGATGAGACAGAAATTGATA | -0.754

molecular target: PLS1; experiment: as above; settings: shRNA

Sequence | sensor-assay potency score (higher = more potent)
TTTGCTTTTTAATTCTTGCATT | -1.04
TTAGTGACACAAACTCTTCAAA | -0.919
TTAACAATGCAATCAGAGCTTC | -0.361
TAAATTTTCAGAAATAGTGAAT | -0.578
TTTATCTGCTTCTTGAAGCATG | -0.495
TTAAGAGTCTGATTGACCCATT | -0.779
TGTGCTTATAGATTTATCCTTG | 0.0263
TTTAAGAGTCTGATTGACCCAT | 0.465
TATCTTTGCTTTTTAATTCTTG | -0.576

— the OligoGym collection
